Measurements from PubChem BioAssay (NCATS).
Inconclusive results are not listed. The list shows a part of the results. Active and inactive are the calls of the source. Unless noted, calls follow the shape of the dose curve; as a rule, active = well fitted curve in the direction sought with a large enough effect; inconclusive = small, poorly fitted or top-dose-only effect, or another doubt; inactive = no such curve, though single readings can be large; an effect the other way counts as inactive or inconclusive.

What was measured:
[1] = molecular target: Phosphoglycerate kinase, glycosomal (Trypanosoma brucei brucei) (UniProt P07378); test: qHTS for inhibitors of Phosphogylcerate Kinase: Hit Validation Screen (AID 686980); conditions: TbPGK coupled GAPDH assay, Kinase-Glo luminescence; also: potency is read from the fitted curve at half-maximal effect; nearly all actives have a fitted effect of over 65% in size
Summary of the method: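 Recombinant glycosomal PGK reaction used 1,3-bisphosphoglycerate generated in-well by GAPDH (100nM final) in 100mM TEA pH 7.6, 5mM MgCl2, 0.01% Tween-20. After 60 minutes at room temperature, ATP was read by Kinase-Glo Plus luminescence end-point.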

[2] = molecular target: DNA polymerase iota (Homo sapiens) (UniProt Q9UNA4); test: qHTS for Inhibitors of Polymerase Iota: Confirmatory Assay for Cherry-picked Compounds (AID 720496); conditions: Pol iota primer extension, TAMRA/BHQ fluorescence; also: potency is read from the fitted curve at half-maximal effect
Summary of the method: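 Kinetic fluorescence, 0 → 10 min, ex 525/em 598 nm. Pol iota 10 nM, 15 min RT preincubation with compound, then 50 nM (final) TAMRA/BHQ-2 primer-template substrate.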

[3] = molecular target: DNA polymerase kappa (Homo sapiens) (UniProt Q9UBT6); test: qHTS for Inhibitors of Polymerase Kappa: Confirmatory Assay for Cherry-picked Compounds (AID 720501); conditions: purified Pol-kappa, fluorescent strand-displacement substrate; also: potency is read from the fitted curve at half-maximal effect
Summary of the method: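 Strand-displacement fluorescence read-out: TAMRA reporter released from a BHQ-2-quenched template, measured at 525/598 nm over a 10 min kinetic window. Substrate was 50 nM final; enzyme was 10 nM Pol-kappa, preincubated 15 min at room temperature with compound.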

[4] = molecular target: DNA polymerase eta (Homo sapiens) (UniProt Q9Y253); test: qHTS for Inhibitors of Polymerase Eta: Confirmatory Assay for Cherry-picked Compounds (AID 720502); conditions: Pol eta primer extension, TAMRA/BHQ fluorescence, 10 min; also: potency is read from the fitted curve at half-maximal effect
Summary of the method: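 10 nM Pol eta + cpd, 15 min RT; start w/ 50 nM final primer/TAMRA-reporter/BHQ-2-template substrate; kinetic read 0 and 10 min, ex 525/em 598 nm. Buffer-only wells = negative control.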

[5] = molecular target: Cytochrome P450 2D6 (Homo sapiens) (UniProt P10635); test: Cytochrome P450 family 2 subfamily D member 6 (CYP2D6) small molecule antagonists: luciferase biochemical (cell-free) qHTS assay (AID 1645840; active = well fitted curve in the direction sought with a large enough effect in the repeat runs; an effect the other way counts as inactive or inconclusive; also: nearly all actives have a fitted effect of over 55% in size; also: potency is read from the fitted curve at half-maximal effect); conditions: P450-Glo CYP2D6 enzyme, luciferin luminescence, 1 h; series mostly up to 57.4 µM
Summary of the method: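 P450-Glo CYP2D6 system: proluciferin substrate converted by enzyme to luciferin, read by luminescence proportional to activity. Enzyme-substrate mix with compound 10 min at room temperature, then NADPH regeneration 1 h before detection reagent.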

[6] = molecular target: Cytochrome P450 2C9 (Homo sapiens) (UniProt P11712); test: Cytochrome P450 family 2 subfamily C member 9 (CYP2C9) small molecule antagonists: luciferase biochemical (cell-free) qHTS assay (AID 1645842; active = well fitted curve in the direction sought with a large enough effect in the repeat runs; an effect the other way counts as inactive or inconclusive; also: nearly all actives have a fitted effect of over 55% in size; also: potency is read from the fitted curve at half-maximal effect); conditions: P450-Glo CYP2C9 enzyme assay, luciferin luminescence; series mostly up to 57.4 µM
Summary of the method: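 P450-Glo CYP2C9 system: proluciferin substrate with enzyme in mix containing 0.4% BSA, 10 min at room temperature, then NADPH regeneration solution added and incubated 1 h at 37C. Detection reagent stopped reaction; luminescence read after 20 min as RLU.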

[7] = molecular target: Glutathione peroxidase 1 (Homo sapiens) (UniProt P07203); test: Primary qHTS Assay for Inhibitors of Recombinant Selenoprotein Glutathione Peroxidase 1 (GPX1) (AID 1845191); conditions: recombinant GPX1, GR-coupled NADPH fluorescence, 15 min; series mostly up to 48.8 µM; also: nearly all actives have a fitted effect of over 65% in size; also: potency is read from the fitted curve at half-maximal effect
Summary of the method: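 NADPH consumption tracked by fluorescence at 340/450 nm between t=0 and t=15 min, room temperature. Final mix: 10 nM GPX1, 100 nM glutathione reductase, 1 mM GSH, 0.5 mM NADPH, 0.5 mM cumene hydroperoxide, 0.01% BSA; 30 min compound–enzyme preincubation.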

[8] = molecular target: Phospholipid hydroperoxide glutathione peroxidase GPX4 (Homo sapiens) (UniProt P36969); test: Primary qHTS Assay for Inhibitors of Recombinant Selenoprotein Glutathione Peroxidase 4 (GPX4) (AID 1845192); conditions: recombinant GPX4, GR-coupled NADPH fluorescence, 15 min; series mostly up to 50 µM; also: nearly all actives have a fitted effect of over 65% in size
Summary of the method: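 NADPH consumption followed by fluorescence at 340/450 nm, t=0 and after 15 min at room temperature. Reaction started with cumene hydroperoxide (0.5 mM final) after 30 min compound–GPX4 preincubation; final 200 nM GPX4, 100 nM GR, 1 mM GSH, 0.5 mM NADPH.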

[9] = molecular target: Cytochrome P450 3A4 (Homo sapiens) (UniProt P08684); test: qHTS Assay for Activators of Cytochrome P450 3A4 (AID 885); conditions: recombinant CYP3A4, Luciferin-PPXE luminescence, 60 min; series mostly up to 57.1 µM; also: nearly all actives have a fitted effect of over 65% in size
Summary of the method: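 CYP3A4 activity: Luciferin-PPXE O-dealkylation, 25uM substrate, 200mM KPO4, RT throughout. Read-out is luciferase luminescence; higher values reflect activation.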

[10] = Confirmation and Secondary Assay for Modulators of Hemoglobin Beta Chain Splicing at IVS2 654 locus (AID 910); conditions: HeLa EGFP-654 splicing reporter, GFP fluorescence, 48 h; series mostly up to 46.1 µM;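 also: HeLa cells stably carrying EGFP split by mutant beta-globin IVS2-654 intron; per-well total GFP intensity by laser scanning cytometry after 2-day treatment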
Summary of the method: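 Readout: per-well total peak green fluorescence (488 nm ex, 500–520 nm em) from objects 5–250 µm, reflecting correct splicing of an EGFP-654 reporter. Compounds were applied for 2 days at 37 °C to overnight-plated HeLa EGFP-654 cells; controls were DMSO and 500 nM IVS2-654 PNA.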

[11] = Confirmation and Secondary Assay for Modulators of Hemoglobin Beta Chain Splicing at IVS2 705 locus (AID 930); conditions: HeLa EGFP-705 splicing reporter, GFP fluorescence, 48 h; series mostly up to 46.1 µM;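 also: HeLa cells stably expressing the EGFP-705 splicing reporter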
Summary of the method: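 HeLa cells stably carrying EGFP interrupted by mutant beta-globin IVS2-705 intron (CMV-driven) were seeded at 500 cells/well, treated next day with compound for 2 days at 37C; corrected splicing restores EGFP, read as total peak GFP intensity per well.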

[12] = molecular target: ATP-dependent 6-phosphofructokinase (Trypanosoma brucei brucei) (UniProt O15648); test: qHTS Assay to Find Inhibitors of T. brucei phosphofructokinase: hit validation (AID 492961);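 also: luminescence reports ADP formed as PFK phosphorylates fructose-6-phosphate with ATP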; conditions: T. brucei PFK, ADP-Glo luminescence; series mostly up to 24.3 µM
Summary of the method: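 Measures ADP output of PFK (1.25 nM) at 0.1 mM ATP, 0.5 mM F6P, pH 8.0 TEA buffer with 5 mM MgCl2. No-enzyme wells define full inhibition; uninhibited enzyme wells define zero.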

[13] = molecular target: Ubiquitin carboxyl-terminal hydrolase 1 (Homo sapiens) (UniProt O94782); test: Inhibitors of USP1/UAF1: Pilot qHTS (AID 504865); conditions: purified USP1/UAF1, Ub-rhodamine cleavage fluorescence; series mostly up to 114 µM;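 also: rhodamine fluorescence freed from ubiquitin-rhodamine substrate followed over time; top concentration of the series differs between compounds; nearly all actives have a fitted effect of over 35% in size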
Summary of the method: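 In 50mM HEPES pH 7.8 containing 0.5mM EDTA, 1mM TCEP, 0.1 mg/ml BSA and 0.01% Tween-20, 1nM USP1/UAF1 is exposed to compound for 15 min, then Ub-Rho (150nM final) is added and fluorescence is read over time.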

[14] = molecular target: Luciferin 4-monooxygenase (Photinus pyralis) (UniProt P08659); test: Biochemical firefly luciferase enzyme assay for NPC (AID 624030);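 also: purified P. pyralis luciferase at 10 nM with luciferin and ATP substrate; nearly all actives have a fitted effect of over 70% in size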; conditions: purified P. pyralis luciferase, luminescence, 5 min; series mostly up to 24.9 µM
Summary of the method: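 Direct inhibition of firefly luciferase enzyme (10 nM final, 50 mM Tris Acetate) assessed by luminescence within 5 minutes. Percent activity scaled between DMSO and PTC124 positive control, with concentration-effect curves classified by fit quality and response.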

[15] = S16 Schwann cell viability assay (CellTiter-Glo assay) (AID 624031); conditions: S16 rat Schwann cells viability, 24 h; series mostly up to 25.7 µM;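 also: cellular ATP luminescence as a viability measure; nearly all actives have a fitted effect of over 70% in size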
Summary of the method: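 Native S16 rat Schwann cells in DMEM/10% FBS without phenol red were incubated overnight, then exposed to compounds for 24 h at 37 °C/5% CO2. Viability was read as ATP luminescence (CellTiter-Glo), normalized to no-cell wells and DMSO (0%).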

[16] = S16 Schwann cell PMP22 intronic element firefly luciferase assay (AID 624032); conditions: S16 rat Schwann cells, PMP22 element FLuc, 24 h; series mostly up to 25.7 µM; also: nearly all actives have a fitted effect of over 30% in size
Summary of the method: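 Luciferase reporter of PMP22 intronic-element expression in stably transfected S16 rat Schwann cells, read by ONE-Glo luminescence after 24 h compound exposure at 37 C. Activity scaled between DMSO (0%) and positive-control PTC124; concentration-effect curves quality-classified.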

[17] = S16 Schwann cell PMP22 intronic element beta-lactamase assay (AID 624044; calls by dose curve; also: nearly all actives have a fitted effect of over 15% in size); conditions: S16 rat Schwann cells, PMP22 element beta-lactamase FRET, 24 h; series mostly up to 17.1 µM
Summary of the method: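 Beta-lactamase reporter under a PMP22 intronic regulatory element in stable S16 rat Schwann cells; 24 h compound exposure. 460 nm blue signal normalized between DMSO (0%) and potassium clavulanate, with 535 nm FRET tracking viability; curves classed by r2 and response.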

[18] = tested on: CP238; test: qHTS profiling for inhibitors of Plasmodium falciparum proliferation (AID 504749); also: nearly all actives have a fitted effect of over 60% in size; conditions: P. falciparum in erythrocytes, SYBR Green DNA, 72 h; series mostly up to 12.8 µM
Summary of the method: (§1)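 SYBR Green fluorescence of parasite DNA, read after lysis and overnight dark incubation, measured growth over 72 h in erythrocyte culture at 0.3% parasitemia and 2.5% hematocrit. Data normalised to DMSO and 0.29 uM artemisinin, with plate-drift correction.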

[19] = tested on: CP286; test: as above; conditions: P. falciparum in erythrocytes, SYBR Green DNA, 72 h; series mostly up to 12.8 µM
Summary of the method: as §1

Measured: Potency

Chain of Glutathione peroxidase 1 (Homo sapiens) (P07203 whole entry, looked up): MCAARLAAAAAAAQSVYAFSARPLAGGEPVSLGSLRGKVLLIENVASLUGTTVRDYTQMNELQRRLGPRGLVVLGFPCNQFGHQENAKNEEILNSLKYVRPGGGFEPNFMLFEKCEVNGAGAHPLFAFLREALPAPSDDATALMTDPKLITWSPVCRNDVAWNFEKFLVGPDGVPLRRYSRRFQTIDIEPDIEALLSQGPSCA
Chain of Cytochrome P450 2D6 (Homo sapiens) (P10635 whole entry, looked up): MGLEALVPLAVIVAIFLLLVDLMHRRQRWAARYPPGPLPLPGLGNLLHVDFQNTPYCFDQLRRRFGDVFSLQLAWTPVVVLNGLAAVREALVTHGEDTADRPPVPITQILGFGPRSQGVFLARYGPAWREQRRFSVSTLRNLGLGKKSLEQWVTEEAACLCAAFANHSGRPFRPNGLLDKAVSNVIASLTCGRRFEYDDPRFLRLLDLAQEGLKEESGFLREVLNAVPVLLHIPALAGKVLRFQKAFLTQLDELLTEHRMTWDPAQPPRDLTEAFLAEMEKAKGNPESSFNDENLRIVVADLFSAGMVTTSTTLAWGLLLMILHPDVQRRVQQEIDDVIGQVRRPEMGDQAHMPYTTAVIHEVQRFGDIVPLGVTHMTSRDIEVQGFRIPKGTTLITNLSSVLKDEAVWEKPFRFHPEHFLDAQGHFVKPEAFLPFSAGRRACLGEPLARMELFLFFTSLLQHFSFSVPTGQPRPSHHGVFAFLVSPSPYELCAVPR
Chain of Cytochrome P450 2C9 (Homo sapiens) (P11712 whole entry, looked up): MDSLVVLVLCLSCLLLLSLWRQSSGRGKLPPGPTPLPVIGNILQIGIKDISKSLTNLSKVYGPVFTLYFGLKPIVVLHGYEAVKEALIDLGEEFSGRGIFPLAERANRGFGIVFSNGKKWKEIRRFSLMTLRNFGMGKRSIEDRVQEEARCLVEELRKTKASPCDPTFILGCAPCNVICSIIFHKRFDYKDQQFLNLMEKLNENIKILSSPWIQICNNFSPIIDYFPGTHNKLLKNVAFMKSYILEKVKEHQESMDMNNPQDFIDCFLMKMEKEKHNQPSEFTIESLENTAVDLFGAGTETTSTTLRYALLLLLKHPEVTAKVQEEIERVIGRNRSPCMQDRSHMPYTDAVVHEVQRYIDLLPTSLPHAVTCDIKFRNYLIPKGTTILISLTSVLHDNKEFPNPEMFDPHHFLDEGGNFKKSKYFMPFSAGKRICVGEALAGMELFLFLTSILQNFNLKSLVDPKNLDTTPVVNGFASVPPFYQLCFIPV
Chain of Phospholipid hydroperoxide glutathione peroxidase GPX4 (Homo sapiens) (P36969 whole entry, looked up): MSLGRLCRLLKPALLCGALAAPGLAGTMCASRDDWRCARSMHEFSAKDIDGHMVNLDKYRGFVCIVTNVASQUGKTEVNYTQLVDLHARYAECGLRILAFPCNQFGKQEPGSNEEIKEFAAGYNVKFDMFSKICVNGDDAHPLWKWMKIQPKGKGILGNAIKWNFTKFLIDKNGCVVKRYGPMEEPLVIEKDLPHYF
Chain of Cytochrome P450 3A4 (Homo sapiens) (P08684 whole entry, looked up): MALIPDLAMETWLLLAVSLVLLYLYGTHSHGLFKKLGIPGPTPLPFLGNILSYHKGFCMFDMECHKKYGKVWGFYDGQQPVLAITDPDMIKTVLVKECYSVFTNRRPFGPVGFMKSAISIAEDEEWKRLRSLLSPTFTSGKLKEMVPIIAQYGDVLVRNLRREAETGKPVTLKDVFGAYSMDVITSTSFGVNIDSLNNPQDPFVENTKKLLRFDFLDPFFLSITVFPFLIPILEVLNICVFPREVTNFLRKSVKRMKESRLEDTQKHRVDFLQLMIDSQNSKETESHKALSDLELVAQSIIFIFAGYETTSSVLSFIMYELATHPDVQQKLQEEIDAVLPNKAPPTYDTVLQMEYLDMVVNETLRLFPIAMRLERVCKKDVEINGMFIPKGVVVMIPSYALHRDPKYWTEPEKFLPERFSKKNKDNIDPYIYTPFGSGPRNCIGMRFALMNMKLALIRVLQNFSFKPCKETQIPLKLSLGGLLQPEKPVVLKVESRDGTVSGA
Chain of Phosphoglycerate kinase, glycosomal (Trypanosoma brucei brucei) (P07378 whole entry, looked up): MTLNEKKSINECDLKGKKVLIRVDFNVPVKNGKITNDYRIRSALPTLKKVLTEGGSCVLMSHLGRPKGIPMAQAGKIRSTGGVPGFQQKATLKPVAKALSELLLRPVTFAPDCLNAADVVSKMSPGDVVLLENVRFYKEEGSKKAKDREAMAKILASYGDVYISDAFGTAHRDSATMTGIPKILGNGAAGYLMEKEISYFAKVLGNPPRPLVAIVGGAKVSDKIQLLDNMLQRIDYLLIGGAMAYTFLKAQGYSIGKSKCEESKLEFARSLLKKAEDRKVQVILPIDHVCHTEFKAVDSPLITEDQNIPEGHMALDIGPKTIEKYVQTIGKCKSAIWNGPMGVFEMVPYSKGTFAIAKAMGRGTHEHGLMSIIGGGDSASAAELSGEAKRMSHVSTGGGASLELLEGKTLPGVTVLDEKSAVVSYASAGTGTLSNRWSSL
Chain of ATP-dependent 6-phosphofructokinase (Trypanosoma brucei brucei) (O15648 whole entry, looked up): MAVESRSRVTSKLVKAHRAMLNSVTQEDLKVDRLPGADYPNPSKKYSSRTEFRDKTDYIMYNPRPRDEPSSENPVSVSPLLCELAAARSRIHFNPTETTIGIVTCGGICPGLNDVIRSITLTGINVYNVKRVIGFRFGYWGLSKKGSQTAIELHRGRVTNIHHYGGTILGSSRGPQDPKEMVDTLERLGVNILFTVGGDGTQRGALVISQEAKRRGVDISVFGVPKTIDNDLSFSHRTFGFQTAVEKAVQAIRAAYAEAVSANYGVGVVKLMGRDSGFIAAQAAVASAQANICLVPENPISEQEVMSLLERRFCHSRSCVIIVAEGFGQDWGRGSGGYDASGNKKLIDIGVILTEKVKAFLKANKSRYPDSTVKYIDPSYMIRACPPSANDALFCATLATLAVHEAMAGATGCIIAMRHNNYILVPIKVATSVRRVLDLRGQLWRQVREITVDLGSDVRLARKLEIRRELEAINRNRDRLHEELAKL
Chain of Ubiquitin carboxyl-terminal hydrolase 1 (Homo sapiens) (O94782 whole entry, looked up): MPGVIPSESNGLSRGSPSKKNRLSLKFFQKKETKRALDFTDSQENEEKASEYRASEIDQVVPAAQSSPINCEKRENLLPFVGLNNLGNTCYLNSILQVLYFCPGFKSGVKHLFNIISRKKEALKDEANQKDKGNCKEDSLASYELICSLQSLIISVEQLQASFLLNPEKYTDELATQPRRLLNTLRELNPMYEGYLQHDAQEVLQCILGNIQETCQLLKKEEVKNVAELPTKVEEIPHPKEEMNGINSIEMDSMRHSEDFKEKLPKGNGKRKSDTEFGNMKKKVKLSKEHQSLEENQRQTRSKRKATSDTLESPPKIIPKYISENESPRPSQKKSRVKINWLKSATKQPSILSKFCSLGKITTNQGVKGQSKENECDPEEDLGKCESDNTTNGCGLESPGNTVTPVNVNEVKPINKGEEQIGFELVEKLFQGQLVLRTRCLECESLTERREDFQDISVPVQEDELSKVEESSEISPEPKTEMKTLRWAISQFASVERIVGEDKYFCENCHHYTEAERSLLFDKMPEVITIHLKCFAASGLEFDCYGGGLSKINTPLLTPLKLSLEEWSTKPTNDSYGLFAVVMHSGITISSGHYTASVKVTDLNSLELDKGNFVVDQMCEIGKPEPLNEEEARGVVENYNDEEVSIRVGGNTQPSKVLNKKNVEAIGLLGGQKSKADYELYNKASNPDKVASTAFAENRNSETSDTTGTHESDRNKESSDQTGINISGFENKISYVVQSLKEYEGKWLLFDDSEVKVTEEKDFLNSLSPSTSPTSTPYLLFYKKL
Chain of Luciferin 4-monooxygenase (Photinus pyralis) (P08659 whole entry, looked up): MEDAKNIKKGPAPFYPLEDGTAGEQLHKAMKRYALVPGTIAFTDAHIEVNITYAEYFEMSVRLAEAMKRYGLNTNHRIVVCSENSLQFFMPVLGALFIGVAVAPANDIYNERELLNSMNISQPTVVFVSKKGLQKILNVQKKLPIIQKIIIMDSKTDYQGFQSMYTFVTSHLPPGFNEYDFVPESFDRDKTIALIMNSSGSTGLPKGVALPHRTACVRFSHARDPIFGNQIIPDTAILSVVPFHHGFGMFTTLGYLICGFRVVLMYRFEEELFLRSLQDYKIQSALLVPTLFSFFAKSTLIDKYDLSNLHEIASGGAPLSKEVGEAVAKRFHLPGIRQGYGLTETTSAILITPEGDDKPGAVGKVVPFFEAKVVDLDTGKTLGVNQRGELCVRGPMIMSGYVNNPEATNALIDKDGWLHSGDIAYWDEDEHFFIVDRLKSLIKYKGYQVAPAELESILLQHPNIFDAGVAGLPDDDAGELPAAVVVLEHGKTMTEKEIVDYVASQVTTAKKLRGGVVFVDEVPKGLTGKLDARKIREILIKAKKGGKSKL
Chain of DNA polymerase iota (Homo sapiens) (Q9UNA4 whole entry, looked up): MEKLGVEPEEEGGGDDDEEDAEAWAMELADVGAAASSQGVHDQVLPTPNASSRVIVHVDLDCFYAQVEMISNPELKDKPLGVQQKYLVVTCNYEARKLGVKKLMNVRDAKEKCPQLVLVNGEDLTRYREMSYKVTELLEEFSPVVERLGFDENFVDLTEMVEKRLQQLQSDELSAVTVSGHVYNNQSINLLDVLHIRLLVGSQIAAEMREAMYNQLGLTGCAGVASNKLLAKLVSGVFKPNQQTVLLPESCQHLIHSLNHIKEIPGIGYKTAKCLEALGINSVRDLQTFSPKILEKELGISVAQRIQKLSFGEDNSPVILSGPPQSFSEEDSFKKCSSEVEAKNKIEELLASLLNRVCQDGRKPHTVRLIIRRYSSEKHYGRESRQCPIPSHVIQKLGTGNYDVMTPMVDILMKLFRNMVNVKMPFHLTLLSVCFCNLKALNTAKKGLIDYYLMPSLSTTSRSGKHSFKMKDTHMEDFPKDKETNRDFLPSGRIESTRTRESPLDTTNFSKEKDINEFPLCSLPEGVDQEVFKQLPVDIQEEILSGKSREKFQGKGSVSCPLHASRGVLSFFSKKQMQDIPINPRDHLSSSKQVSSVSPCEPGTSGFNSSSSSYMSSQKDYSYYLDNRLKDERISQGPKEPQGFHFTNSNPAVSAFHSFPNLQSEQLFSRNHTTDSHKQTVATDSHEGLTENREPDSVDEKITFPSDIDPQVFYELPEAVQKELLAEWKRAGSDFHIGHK

C=CC1=C(C(=O)O)N2C(=O)[C@@H](NC(=O)/C(=N\OCC(=O)O)c3csc(N)n3)[C@H]2SC1
active: [1] 4.11 µM | [2] 7.52 µM | [3] 4.74 µM | [4] 19 µM | [7] 7.18 µM
inactive: [5] | [6] | [8]

CC1(C)C(/C=C/C=C/C=C/C=C2/N(CCCCS(=O)(=O)O)c3ccc4ccccc4c3C2(C)C)=[N+](CCCCS(=O)(=O)[O-])c2ccc3ccccc3c21
active: [5] 26.8 µM | [6] 13.5 µM
inactive: [7]

O=C(O)CN(CC(=O)O)Cc1cc2c(-c3ccccc3C(=O)O)c3cc(CN(CC(=O)O)CC(=O)O)c(=O)cc-3oc2cc1O
not listed: [1] | [2] | [3] | [4] | [6] | [7] | [8]
inactive: all other assays above

Cc1cc(-c2nc(CN3CCC(C(=O)NCCCN4C[C@H](C)C[C@H](C)C4)CC3)co2)ccc1F
inactive: [6] | [7]
active: [5] 0.952 µM

CCCCCCCCC=CCCCCCCCC(=O)NCCOC(=O)CC(C(=O)O)S(=O)(=O)O (stereo not given)
inactive: [7] | [8]
active: [5] 13.5 µM | [6] 8.49 µM
